Results from ChEMBL document CHEMBL3988442, “University of Dundee, Small-Polar-MMV Screening Library” (2021).

Organism: Homo sapiens
Test: To identify inhibition of the IFN signalling (Jak-Stat) pathway via expression of an eGFP reporter gene under the control of an IFN-stimulated response element (ISRE) containing MxA promoter.
Type: functional
Parameters: scale not given: direction of the effect not stated beside the values
Conditions: 30 µM

Going from `CCn1cc(Br)c(C(=O)NCc2cccnc2)n1` to `CCN(CC)c1ccc(C(=O)NCc2cccnc2-n2cncn2)cn1`, the Percent Effect rises from 3.08% to 19.1%.

Going from `CCNC(=O)N1CCCCC1CCO` (stereo not given) to `O=C(Cc1ccc2c(c1)CCO2)N1CCCCC1Cn1cccn1` (stereo not given), the Percent Effect rises from -3.81% to 7.18%.

First: Cc1ccc(CN2Cc3c(C(=O)N(C)C)nn(C)c3C2)s1
Second: CN(C)C(=O)CN1C[C@@H]2CC[C@H](C1)N(Cc1cccc(Cl)c1Cl)C2
The Percent Effect of the first is lower: -12.5% for the first, 14% for the second.

Going from `COc1ccc(-n2ccc(C(=O)N3CCC(C(N)=O)C3)n2)cc1` (stereo not given) to `COc1ccccc1CC1CCCN(CC(N)=O)C1` (stereo not given), the Percent Effect falls from 16.4% to -0.966%.

Compared with `CC(C)(C)C(=O)NCCC(=O)NC(C)(C)c1ccc2c(c1)OCCO2`, `Cn1cc(CCNC(=O)CCc2ccc3c(c2)OCO3)cn1` is higher in Percent Effect: -3.61% for the first, 8.13% for the second.

First: Cn1ncc2c(NCCOc3ccc(F)cc3)nc(C3CCCC3)nc21
Second: Cn1ncc2c(=O)[nH]c(CN3CCCC3Cc3ccccc3)nc21 (stereo not given)
The Percent Effect of the first is higher: 49.2% for the first, 9.4% for the second.

First: O=C(CCc1ccsc1)NCC1CCN(c2ccccc2)C1 (stereo not given)
Second: O=C(c1ccco1)N1CCOCC2(C1)CN(c1ccccc1)C(=O)CO2 (stereo not given)
The Percent Effect of the first is higher: 9.93% for the first, 5.08% for the second.

Going from `CC(NC(=O)COc1nc(C(C)(C)C)no1)c1ccco1` (stereo not given) to `CN(Cc1ccco1)C(=O)[C@H]1CSCN1C(=O)OC(C)(C)C`, the Percent Effect rises from -3.88% to -0.327%.

First: CCOCCN1CCN(Cc2nnc(C3CC3)o2)CC1CC (stereo not given)
Second: CCc1cnc(CN(C(C)=O)C2CCN(CCc3cnn(C)c3)C2)o1 (stereo not given)
The Percent Effect of the first is higher: 2.56% for the first, -1.17% for the second.

Going from `Cc1nccc(CNC(=O)NCCOc2ccc(F)c(F)c2)n1` to `CCCc1cc(=O)[nH]c2nnc(SCC(=O)NCc3ccc(C)cc3)n12`, the Percent Effect rises from 8.46% to 16.9%.

Going from `COC[C@]12COC[C@H]1CN(Cc1cc(OC)cc(OC)c1)C2` to `COc1ccc(-c2nnc(SC(C)C(=O)NC3CC3)[nH]2)c(OC)c1` (stereo not given), the Percent Effect rises from -4.13% to 71.7%.

First: CN(C)CC(=O)N1CCC2(CC1)CN(c1ccsc1)C(=O)CO2
Second: Cn1ccc(CN2CCC(COC3CCCC3)CC2)cc1=O
The Percent Effect of the first is lower: 15.6% for the first, 26.8% for the second.

Going from `Cc1cc(NC(=O)CCN2CCCC2Cn2cncn2)no1` (stereo not given) to `Cc1cnn(CC2CCCCN2C(=O)c2ccc3nnc(C)n3c2)c1` (stereo not given), the Percent Effect rises from 2.3% to 21%.

Compared with `Cc1nc(C)n(CC2CCCN(CCc3ccncc3)C2)n1` (stereo not given), `Cc1cc(C(=O)N2CC[C@H](OCC3CC3)[C@@H]2Cc2cccnc2)no1` is lower in Percent Effect: -0.0927% for the first, -3.71% for the second.

First: CCS(=O)(=O)N(C)C(=O)c1cc(C)n(-c2cccc(OC)c2)c1C
Second: CCN(Cc1cccc(Cl)c1)Cc1nc2c(cnn2C)c(=O)[nH]1
The Percent Effect of the first is higher: 28.1% for the first, -5.75% for the second.

Going from `Cc1cc(-c2cnn(CCNC(=O)C3CCCO3)c2C2CC2)on1` (stereo not given) to `Cn1cc(CCNC(=O)NCc2nnc3n2CCC3)cn1`, the Percent Effect rises from 0.87% to 4.78%.

First: COc1ccc(NC(=O)N2CCCC2c2ccco2)cc1OC (stereo not given)
Second: O=C(c1ccc(=O)[nH]n1)N1CC(c2nc(Cc3ccccc3)no2)C1
The Percent Effect of the first is higher: 19.6% for the first, 0.0834% for the second.

Going from `Cn1cnc2c1C(COCC1CCOCC1)CN(C1CCOCC1)C2` (stereo not given) to `c1csc(-c2nc(CNC3CCc4ncnn4C3)co2)c1` (stereo not given), the Percent Effect rises from -11.2% to 20.4%.

Compared with `CCC(C)NC(=O)Cc1c(C)nc2c(c1C)c(=O)[nH]n2C` (stereo not given), `Cc1noc(C(C)C)c1C(=O)NCc1cc(F)cc(F)c1` is higher in Percent Effect: -10.2% for the first, 17.8% for the second.

First: Cc1nn(C)c(N(C)C)c1CNCc1cccnc1-n1cncn1
Second: Cc1nc(CN(Cc2ccccc2)C2CCS(=O)(=O)C2)oc1C (stereo not given)
The Percent Effect of the first is higher: -1.83% for the first, -8.35% for the second.
